Assay results as given in PubChem BioAssay (Tox21).
Records with an inconclusive call do not appear. The source made the active and inactive calls. Calls follow the shape of the dose curve; as a rule, active = well fitted curve in the direction sought with a large enough effect in the repeat runs; inconclusive = weak or mixed curves; inactive = no such curve, though single readings can be large; an effect the other way counts as inactive or inconclusive.

Assays:
[1] = qHTS RealTime-Glo MT Cell Viability Assay in HEK293 cells - 32 hour (AID 1224868); also: top concentration of the series differs between compounds; nearly all actives have a fitted effect of over 50% in size
Method in brief: (§1)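 Homogeneous bioluminescent viability format in HEK293 cells (600 cells/well). Following 5 h at 37 C/5% CO2, 23 nL compound was pintooled; the signal was measured repeatedly during 40 h incubation.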

[2] = A CellTox Green Cytotoxicity Assay to monitor cytotoxicity in HEK293 cells - 0 hour (AID 1224869); also: nearly all actives have a fitted effect of over 50% in size
Method in brief: (§2)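 Nonlytic real-time cytotoxicity: HEK293 + CellTox Green reagent plated, 5 h preincubation, pintool compound addition (23 nL in DMSO), 37 C for 40 h, fluorescence measured at successive time points.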

[3] = qHTS RealTime-Glo MT Cell Viability Assay in HepG2 cells - 40 hour (AID 1224870); also: nearly all actives have a fitted effect of over 50% in size
Method in brief: (§3)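 HepG2 cells (600/well) mixed with RealTime-Glo MT reagent, settled 5 h at 37 C/5% CO2 before compound addition. Nonlytic NanoLuc luminescence from viable-cell prosubstrate reduction read repeatedly during 40 h treatment at 37 C.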

[4] = A CellTox Green Cytotoxicity Assay to monitor cytotoxicity in HEK293 cells - 40 hour (AID 1224871); also: nearly all actives have a fitted effect of over 45% in size
Method in brief: as §2

[5] = qHTS RealTime-Glo MT Cell Viability Assay in HEK293 cells - 16 hour (AID 1224872); also: top concentration of the series differs between compounds; nearly all actives have a fitted effect of over 50% in size
Method in brief: as §1

[6] = qHTS RealTime-Glo MT Cell Viability Assay in HepG2 cells - 8 hour (AID 1224873); also: nearly all actives have a fitted effect of over 55% in size
Method in brief: as §3

[7] = qHTS RealTime-Glo MT Cell Viability Assay in HEK293 cells - 40 hour (AID 1224874); conditions: RealTime-Glo luminescence, stronger effect = lower value; also: nearly all actives have a fitted effect of over 50% in size
Method in brief: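 Cells were seeded together with NanoLuc luciferase and a prosubstrate that viable cells reduce to a luciferase substrate. After a 5 h incubation at 37 C/5% CO2, compounds were added and luminescence was measured repeatedly during 40 h of treatment.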

[8] = A CellTox Green Cytotoxicity Assay to monitor cytotoxicity in HEK293 cells - 24 hour (AID 1224875); also: series mostly up to about 77 µM; nearly all actives have a fitted effect of over 45% in size
Method in brief: as §2

[9] = A CellTox Green Cytotoxicity Assay to monitor cytotoxicity in HepG2 cells - 16 hour (AID 1224876); also: nearly all actives have a fitted effect of over 45% in size
Method in brief: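 Read-out is fluorescence of a cyanine dye excluded from live cells that stains DNA of dead HepG2 cells, with signal proportional to cytotoxicity. Plates were read at 0, 8, 16, 24, 32 and 40 h after compound addition.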

[10] = qHTS RealTime-Glo MT Cell Viability Assay in HepG2 cells - 32 hour (AID 1224877); also: nearly all actives have a fitted effect of over 55% in size
Method in brief: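 Cell number in HepG2 cultures estimated from NanoLuc luminescence generated by metabolic reduction of a prosubstrate by living cells. The homogeneous, nonlytic format allowed repeated reads at 0, 8, 16, 24, 32 and 40 h of compound exposure.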
% is scaled to controls: 0 for no effect and ±100 for the full control effect.

CC1=C(O)C(=O)CO1
inactive: outcome [1] | outcome [2] | outcome [3] | Potency [4] | outcome [5] | outcome [6] | max response [7] 0.017% | Potency [8] | Potency [9] | outcome [10]

CC(CC(=O)Cl)CC(C)(C)C (configuration not stated)
inactive: outcome [1] | outcome [2] | outcome [3] | Potency [4] | outcome [5] | outcome [6] | max response [7] 4.64% | Potency [8] | Potency [9] | outcome [10]

Cc1ccc(Br)cc1
inactive: outcome [1] | outcome [2] | outcome [3] | Potency [4] | outcome [5] | outcome [6] | max response [7] 0.938% | Potency [8] | Potency [9] | outcome [10]

CC(C)(C)c1ccc(C(=O)CCCCl)cc1
inactive: outcome [1] | outcome [2] | outcome [3] | Potency [4] | outcome [5] | outcome [6] | max response [7] -1.09% | Potency [8] | Potency [9] | outcome [10]

CCNC(=O)C(C)OC(=O)Nc1ccccc1 (configuration not stated)
inactive: outcome [1] | outcome [2] | outcome [3] | Potency [4] | outcome [5] | outcome [6] | max response [7] -1.79% | Potency [8] | Potency [9] | outcome [10]

CCC(=O)OCCOc1ccccc1
inactive: outcome [1] | outcome [2] | outcome [3] | Potency [4] | outcome [5] | outcome [6] | max response [7] 5.48% | Potency [8] | Potency [9] | outcome [10]

C=CCOC(=O)CCCCCCCC
inactive: outcome [1] | outcome [2] | outcome [3] | Potency [4] | outcome [5] | outcome [6] | max response [7] 16% | Potency [9] | outcome [10]

Nc1ccc(C(=O)NCC(=O)O)cc1
inactive: outcome [1] | outcome [2] | outcome [3] | Potency [4] | outcome [5] | outcome [6] | max response [7] -0.411% | Potency [8] | Potency [9] | outcome [10]

CC(C)(C)NCC(O)COc1cccc2c1CCC(=O)N2 (configuration not stated)
inactive: outcome [1] | outcome [2] | outcome [3] | Potency [4] | outcome [5] | max response [7] 5.27% | Potency [8] | Potency [9] | outcome [10]

CN1C(CCl)Nc2cc(Cl)c(S(N)(=O)=O)cc2S1(=O)=O (configuration not stated)
inactive: outcome [1] | outcome [2] | outcome [3] | Potency [4] | outcome [5] | max response [7] -6.26% | Potency [8] | Potency [9]

CC(C)(O)c1ccc(C(C)(C)O)cc1
inactive: outcome [1] | outcome [2] | outcome [3] | Potency [4] | outcome [5] | max response [7] 0.887% | Potency [8] | Potency [9] | outcome [10]

CCCCCC(CC)OC(=O)CCCOc1ccc(Cl)cc1Cl (configuration not stated)
inactive: outcome [1] | outcome [2] | outcome [3] | Potency [4] | outcome [5] | max response [7] 2.48% | Potency [8] | Potency [9] | outcome [10]

O=S(=O)(O)CC(O)CCl (configuration not stated)
inactive: outcome [1] | outcome [2] | outcome [3] | Potency [4] | outcome [6] | max response [7] 5.44% | Potency [8] | Potency [9] | outcome [10]

CC1(C)S[C@@H]2[C@H](NC(=O)Cc3ccccc3)C(=O)N2[C@H]1C(=O)O (tested in a mixture with another compound)
inactive: outcome [1] | outcome [2] | outcome [3] | Potency [4] | outcome [6] | max response [7] -2.11% | Potency [8] | Potency [9] | outcome [10]

CCCCCCCCS(=O)(=O)O
inactive: outcome [1] | outcome [2] | outcome [3] | Potency [4] | outcome [6] | max response [7] -0.584% | Potency [8] | Potency [9]

CCO[Si](CC(C)C)(OCC)OCC
inactive: outcome [1] | outcome [2] | outcome [3] | Potency [4] | outcome [6] | max response [7] -8.56% | Potency [8] | outcome [10]

NS(=O)(=O)c1cc2c(cc1C(F)(F)F)NCNS2(=O)=O
inactive: outcome [1] | outcome [2] | outcome [3] | Potency [4] | outcome [5] | max response [7] 14.4% | Potency [8] | Potency [9] | outcome [10]

OCCC(F)(F)C(F)(F)C(F)(F)C(F)(F)C(F)(F)C(F)(F)F
inactive: outcome [1] | outcome [2] | outcome [3] | Potency [4] | outcome [5] | max response [7] -4.06% | Potency [9] | outcome [10]

CC(=O)Oc1ccc(C(C)=O)cc1
inactive: outcome [1] | outcome [2] | outcome [3] | Potency [4] | outcome [6] | max response [7] -8% | Potency [9] | outcome [10]

O=S(=O)(O)c1ccc(Cl)cc1
inactive: outcome [1] | outcome [2] | outcome [3] | Potency [4] | max response [7] 0.949% | Potency [8] | Potency [9]

C=CCN(CC=C)CC=C
inactive: outcome [1] | outcome [2] | outcome [3] | Potency [4] | outcome [5] | max response [7] 12.2% | Potency [8] | Potency [9]

CC/C=C/CCCCCCCCCCOC(C)=O
inactive: outcome [1] | outcome [2] | outcome [3] | Potency [4] | outcome [5] | outcome [6] | Potency [9] | outcome [10]

O=C1c2ccccc2C(=O)N1CO
inactive: outcome [1] | outcome [2] | outcome [3] | Potency [4] | outcome [5] | max response [7] -6.25% | Potency [9] | outcome [10]

C/C=C/C(=O)CCCC
inactive: outcome [1] | outcome [2] | outcome [3] | Potency [4] | outcome [5] | max response [7] 0.74% | Potency [8] | Potency [9] | outcome [10]

COC(=O)c1cc(Cl)c(NC(C)=O)cc1OC
inactive: outcome [1] | outcome [2] | outcome [3] | Potency [4] | outcome [5] | max response [7] 0.647% | Potency [8] | Potency [9] | outcome [10]
